# An excerpt weighted towards active compounds, which were near 12% of everything screened.
# OTUD3 inh = human OTUD3 deubiquitinase inhibition. purified OTUD3, Ub-rhodamine fluorescence, 2 h. inhibition, % at 25 µM. 0.7% of 47,000 active. AID 1645858
# Target sequence (Q5T2D3 whole entry, looked up): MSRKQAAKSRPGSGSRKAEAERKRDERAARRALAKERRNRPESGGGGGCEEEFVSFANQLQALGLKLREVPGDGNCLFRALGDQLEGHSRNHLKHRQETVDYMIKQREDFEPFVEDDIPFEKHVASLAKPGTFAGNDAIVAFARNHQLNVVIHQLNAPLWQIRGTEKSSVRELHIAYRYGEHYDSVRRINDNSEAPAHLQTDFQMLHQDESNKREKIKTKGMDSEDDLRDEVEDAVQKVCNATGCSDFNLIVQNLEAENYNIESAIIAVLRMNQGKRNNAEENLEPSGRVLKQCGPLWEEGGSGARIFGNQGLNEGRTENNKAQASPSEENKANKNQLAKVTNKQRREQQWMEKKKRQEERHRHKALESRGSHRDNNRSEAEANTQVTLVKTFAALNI
# USP17 block = human USP17-like deubiquitinase inhibition; inhibition, % at 50 µM; A8MUK1; purified USP17, Ub-rhodamine cleavage fluorescence, 3 h; 6.5% of 47,000 active
# USP28 inh = human USP28 deubiquitinase inhibition | inhibition, % at 25 µM | purified USP28, Ub-rhodamine cleavage fluorescence, 30 min | Q96RU2 | 3% of 47,000 active
# USP30 inh = human USP30 deubiquitinase inhibition | Q70CQ3 | purified USP30, Ub-rhodamine cleavage fluorescence | inhibition, % at 25 µM | 5.3% of 47,000 active
# * hit, by the source's call; i = inactive; . = no result shown. Cut-off read from the data, not from the text of the source: active = inhibition above about 30%; inactive = the rest.
SMILES,OTUD3 inh,USP17 block,USP28 inh,USP30 inh
Fc1cccc(-n2cc(-c3noc(-c4ccncc4)n3)nn2)c1,4,11,4,18
O=C(NCc1ccccc1F)C1=NOC2(CCNC2)C1 (centres undefined),-4,-36,-12,-15
CN(C)c1cccc(-c2nnc(-c3cnc4onc(C5CC5)c4c3)o2)c1,5,-2,-8,-10
COc1cc2cc(C(=O)NCC(=O)Nc3nc4ccccc4s3)n(C)c2cc1OC,4,33*,5,19
Cc1cccc(NC(=O)Cn2c(N3CCOCC3)nc3cc(C)n(C)c3c2=O)c1,-1,47*,12,61*
CCOC(=O)c1cccc(NC(=O)Nc2cccn3nc(C)nc23)c1,-4,-14,83*,14
Cc1cnnn1-c1ccc(C(=O)Nc2ccc(Cl)cc2Cl)cc1,23,84*,37*,81*
COc1ccc(CNC(=O)c2nc(-c3ccc4cc[nH]c4c3)no2)cc1,15,26,18,41*
Cc1ccc(OCC(=O)NCC(c2ccco2)N2CCCCC2)cc1C (centres undefined),-1,-13,-6,-46
COc1ccc(CC(=O)Nc2cccn3c(C)nnc23)c(Cl)c1,0,0,0,-16
COc1ccc(CCNC(=O)c2ccc(Cn3c(=O)c4ccccc4n(Cc4cc(=O)n5ccccc5n4)c3=O)cc2)cc1OC,5,66*,29,50*
COc1ccc(-c2nc3cccnc3n2C2CCN(C(=O)NC(C)(C)C)C2)cc1 (centres undefined),5,-2,19,22
COc1cc(N2CC[C@H]3[C@H]2CCN3S(=O)(=O)C2CC2)ncn1,6,-8,4,11
O=C1c2c(O)cc(O)cc2OC(c2ccc(O)c(O)c2)C1O (centres undefined),62*,65*,56*,60*
COc1ccc2c(c1)c(N1CCCC1=O)c(C(=O)NCc1cccc(OC)c1OC)n2C,5,2,57*,14
CCCc1nc2sc3c(N(CC)CC)ncnc3c2c2c1CCC2,1,-2,52*,-9
O=c1[nH]c2ccccc2c(=O)n1CCc1nc(-c2ccncc2)no1,-7,-11,-6,7
Nc1c(-c2ccccc2)nc2ccccn12,9,1,6,20
Cc1nc(COc2ccccc2)sc1C(=O)NC1CCCC1,10,39*,10,15
O=C(c1ccc2occc2c1)N1CCC(S(=O)(=O)c2ccc(-c3ccco3)cc2)CC1,14,53*,20,13
CCNC(=O)N1CCCC(c2cccc(C(=O)NCc3ccccc3)c2)C1 (centres undefined),-4,-2,-9,0
c1ccc(-c2nc(CSc3nnc(C4CC4)n3-c3ccccc3)cs2)cc1,7,6,2,9
CC(C)c1ccc(C2c3[nH]c4ccccc4c3C[C@@H]3C(=O)N(c4ccc5c(c4)OCCO5)C(=O)N23)cc1 (some centres undefined),-37,-60,-22,-73
COc1ccc(NC(=O)Nc2cccc(-c3nnc(-c4ccccc4)o3)c2)cc1OC,19,20,18,51*
O=C(Cc1cccc2ccccc12)Nc1ccc2c(c1)NC(=O)CO2,1,19,50*,30*
SMILES,OTUD3 inh,USP17 block,USP28 inh,USP30 inh
O=C(CCc1nnc2n(Cc3ccccc3)c(=O)c3ccccc3n12)NCc1ccccn1,12,6,12,18
COc1ccc(CCNC(=O)[C@H](CCSC)NC(=O)N2CCn3c2nc2ccccc23)cc1OC,26,35*,21,75*
Cc1ccc2c(c1C)NC(=O)[C@]21[C@@H]2C(=O)N(c3cc(Cl)ccc3Cl)C(=O)[C@@H]2[C@@H]2CCCN21,-120,-142,-255,i
CCOC(=O)c1cc(-c2csc(-c3ccc(Cl)cc3)n2)on1,15,8,13,16
Clc1ccc(Cc2nnc(-c3cccnc3)o2)cc1,1,1,31*,0
O=C(NC1CCCCC1)C(c1ccc(F)cc1)N(C(=O)CN1C(=O)c2ccccc2S1(=O)=O)c1ccccc1 (centres undefined),8,20,11,31*
O=C(CCCc1nnc2c(=O)n(-c3cccc(F)c3)ccn12)Nc1ccccc1,-17,38*,-25,-64
C[C@@]12c3ccc4c(c3C(=O)c3occ(c31)C(O)C[C@H]2O)CCC4=O (some centres undefined),-5,57*,-6,-104
O=C(CC1C(=O)Nc2nc3ccccc3n21)Nc1cccc2ccccc12 (centres undefined),26,17,20,46*
O=C(OCC(=O)N1CCCc2ccccc21)c1c(F)cccc1Cl,13,10,24,31*
CCc1ccc(Nc2cc(C(=O)NC3CCCC3)c3ccccc3n2)cc1,-5,-5,-10,-13
COc1ccc(OC)c(NC(=O)CNC(=O)c2cc3c(OC)cccc3[nH]2)c1,23,64*,22,26
O=S(=O)(Nc1ccc2oc(-c3ccncc3)nc2c1)c1ccccc1,16,55*,32*,30*
COc1ccccc1CNC(=O)CCn1c(=O)c2ccccc2n(Cc2ccccc2C#N)c1=O,13,40*,12,23
O=C(Nc1ccc(SCc2nnc(-c3ccccc3)o2)cc1)C1CC1,-11,-29,61*,0
Cc1nc(-c2noc3ccc(C(=O)NCCc4cccnc4)cc23)co1,-3,-3,-6,3
CCn1cc(S(=O)(=O)N2CCc3nc(-c4ccccc4)ncc3C2)cn1,-28,-45,-27,-59
CCn1nc(C)c(CNC(=O)c2[nH]c3ccc(C)cc3c2NC(=O)c2cccc(C)c2)c1C,71*,77*,24,88*
Cc1ccc(NC(=O)c2nnn(CC(=O)Nc3cccc(C)c3C)c2N)cc1C,23,27,27,38*
COc1ccccc1-c1nnc(SCC(=O)c2ccc3c(c2)NC(=O)CO3)n1Cc1ccco1,-3,37*,5,-16
O=C(CC1C(=O)N(C2CCCC2)c2nc3ccccc3n21)Nc1ccc(F)cc1 (centres undefined),-10,-8,-13,-3
COc1ccc(CNC(=O)[C@@H]2Cc3nc[nH]c3CN2Cc2ccccc2)cc1,-5,-19,-15,-8
CN1C[C@@]23CN(C(=O)NC4CCCC4)C[C@@H](C[C@@H]2S1(=O)=O)O3,-1,-14,2,-7
CCC1Oc2ccccc2C(=O)NC1=O (centres undefined),0,-4,0,1
Cc1noc(-c2cc(=O)n(CC(=O)Nc3ccccc3C)c3ccccc23)n1,13,45*,8,18
O=C(Nc1ccccc1)c1cc(-c2ccncc2)n[nH]1,16,-5,24,24
Cn1ncc2c(N3CCOCC3)nc(C(=O)NCc3ccc(Cl)cc3)nc21,7,5,15,19
COc1ccc(CNC(=O)CN(c2ccccc2)S(=O)(=O)c2ccc(F)cc2)cc1OC,0,-1,-3,-10
Cc1cc(C)c2nc(Nc3nc(C)cc(-c4ccccc4)n3)nc(C)c2c1,-39,-66,-44,-163
CCNc1nc(SCc2ccc(C)cc2)nc2c1CCCC2,11,18,27,39*

# Screening results from PubChem BioAssay.
